Several values for one entry are separate records, joined by “and”; a condition that tells them apart may be missing. Equal entries are not always repeated. Results filed as inconclusive are left out. Activity calls are given as the source filed them. How the source made its calls: active means hit-call score of the fitted dose curve at least 0.9, where 1 is the maximum; inconclusive means response in the unintended direction; inactive means score below 0.9.

human Peripheral-type Benzodiazepine Receptor (PBR), TSPO (gene 706), sequence (P30536 whole entry, looked up): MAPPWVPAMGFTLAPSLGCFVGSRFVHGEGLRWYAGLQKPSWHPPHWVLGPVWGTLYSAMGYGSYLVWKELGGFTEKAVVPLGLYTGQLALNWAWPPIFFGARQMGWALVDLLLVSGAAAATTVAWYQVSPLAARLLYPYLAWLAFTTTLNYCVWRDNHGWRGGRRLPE

The assay has as its target human Peripheral-type Benzodiazepine Receptor (PBR), TSPO (gene 706) (UniProt P30536). The assay can be described thus: NVS_MP_hPBR: NovaScreen (NVS) Membrane Protein Assay for human Peripheral-type Benzodiazepine Receptor (PBR) (AID 2283331). The protocol:
NVS_MP_hPBR is a biochemical, single-readout assay that uses extracted gene-proteins from Human colonic cell membranes in a tissue-based cell-free assay. Measurements were taken 1 hour after chemical dosing in a 48-well plate.NVS_MP_hPBR is one of one assay component(s) measured or calculated from the NVS_MP_hPBR assay. It is designed to make measurements of radioligand binding, a form of binding reporter, as detected with scintillation counting signals by Filter-based radiodetection technology.Data from the assay component NVS_MP_hPBR was analyzed into 1 assay endpoint. This assay endpoint, NVS_MP_hPBR, was analyzed in the positive analysis fitting direction relative to DMSO as the negative control and baseline of activity. Using a type of binding reporter, loss-of-signal activity can be used to understand changes in the binding as they relate to the gene TSPO. Furthermore, this assay endpoint can be referred to as a primary readout, because the performed assay has only produced 1 assay endpoint. To generalize the intended target to other relatable targets, this assay endpoint is annotated to the transporter intended target family, where the subfamily is cholesterol transporter.
Binding assays used specific radioligands (tritiated, iodinated) with non-radioactive competitive displacement ligands in agonist or antagonist protocols (as indicated) and various reference compounds and inhibitors to titrate specific binding to receptors and transporters. Most enzyme assays (CYPs, kinases, phosphatases, proteases, HDACs) used recombinant protein and specific substrates (fluorescence mostly, some colorimetric and radioactive) and inhibitors, followed by a biochemical separation of substrate and product. All assays for the biochemical HTS were initially run in duplicate at a single concentration (10 uM for CYP450 assays and 25 uM for all others). […] Each assay was run with positive and negative controls, and concurrent controls on every plate. The follow-up (secondary) screen tested active chemical-pairs in concentration series, as well as a few additional assays not tested in the primary screen, some selected negative inactives, and several cases re-run in the concentration series for confirmatory purposes.
What is called AC50 is the concentration at which the activity in the assay is half-maximal. Take `NC(=O)N1C(=O)C(C(=O)c2cc(Cl)cs2)c2cc(F)c(Cl)cc21` (stereo unspecified): the AC50 is 0.951 µM (active). In the case of `CCC(=C(c1ccc(O)cc1)c1ccc(OCCN(C)C)cc1)c1ccccc1`, the compound was classed as inactive. In the case of `NC(=O)N(O)[C@@H]1C=C[C@H](Oc2cccc(Oc3ccc(F)cc3)c2)C1`, the AC50 was 28.5 µM (active). On to `CC1=C(/C=C/C(C)=C/C=C/C(C)=C/C(=O)O)C(C)(C)CCC1`, for which the AC50 was 18.1 µM (active). Take `CCCOC(=O)c1ccc(O)cc1`: the compound was called inactive. In the case of `CCN(CC)CCNc1ccc(CNC=O)c2sc3ccc(OC)cc3c(=O)c12`, the AC50 is 8.04 µM (active). With `O=C(O)Cc1cc(I)c(Oc2cc(I)c(O)c(I)c2)c(I)c1`, the compound was classed as inactive. Turning to `c1ccc2cc3c(ccc4ccccc43)cc2c1`, the AC50 is 3.45 µM (active) and 5.17 µM (active) and 12.5 µM (active). Still for that read-out and setting: in the case of `CCc1ccc(CCOc2ccc(CC3SC(=O)NC3=O)cc2)nc1` (stereo unspecified) it was 12.1 µM (active); in that of `Cc1oc(-c2ccccc2)nc1CCOc1ccc(C[C@H](Nc2ccccc2C(=O)c2ccccc2)C(=O)O)cc1`, 6.36 µM (active). On the same count and under the same terms, then `CC[C@H](c1ccc(O)cc1)[C@@H](CC)c1ccc(O)cc1`, with 795 nM (active) [middle of 4 runs].

The values above are taken from PubChem BioAssay (EPA / NIEHS).
